GLP1R ag – GLP-1 receptor (human) agonism | HEK293 GLP-1R CRE-luciferase, luminescence, 4-6 h; cells express a hypersensitive GLP-1R form | 380,000 tested, 0.007% active | P43220 | Potency, µM (doses to about 45.6 µM), inactives show top-dose activation, usual class: activators | AID 624172; note: % of control where 0% means no effect
Glioma ERSR ind – ER stress response induction in glioma; U87-MG GRP78 promoter luciferase reporter, 16 h; Potency, µM, for the others: top-dose activation, most hits filed as activators; 420,000 tested, 0.02% active; AID 602332; note: series mostly up to about 76 µM; % of control where 0% means no effect; nearly all actives have a fitted effect of over 35% in size
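Stably transfected U87-MG human glioma cells carrying a GRP78-based luminescent sensor were seeded at 1000 cells/well, pin-dosed with compounds and incubated 16 h. Luciferase reagent was then added, and end-point luminescence was read after 10 min at room temperature.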
GLP-1R inv ag – inverse agonists of human GLP-1 receptor; P43220; HEK293 GLP-1R CRE-luciferase, luminescence, 24 h; GLP-1R form is constitutively active; 410,000 tested, 1.6% active; Potency, µM (titrated, usually from 38.3 µM), for inactives: at the top dose activity change, negative = inhibition, usual class: inhibitors; note: % is set by controls: 0 for no effect and ±100 for the full control effect; nearly all actives have a fitted effect of over 55% in size
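Seeding at 200 cells/uL, 12 h culture, 24 hr compound treatment, then luciferase reagent and a luminescence read; cells are HEK293 stably expressing a constitutively active GLP-1R plus cAMP-responsive luciferase.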
12-LOX inh – blocks human arachidonate 12S-lipoxygenase; P18054; purified 12hLO, xylenol orange hydroperoxide absorbance; Potency, µM (top dose mostly 108 µM), without a hit: at the top dose activity change, negative = inhibition, usual class: inhibitors; 580,000 tested, 1.1% active; AID 1671190; note: % is set by controls: 0 for no effect and ±100 for the full control effect
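Hydroperoxide product was detected by ferrous iron/xylenol orange as the 573 to 405 nm absorbance ratio. Arachidonic acid at 40 uM (final) was turned over for 30 min at room temperature by 150 nM human 12hLO, pH 7.0 Hepes buffer, after 15 min compound preincubation.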
PTHR1 ag – agonists of human PTHR1 parathyroid hormone receptor | Q03431 | HEK293 GP2 PTHR1 cells, GloSensor cAMP luminescence, 1 h | Potency, µM (top dose mostly 115 µM), for inactives: at the highest dose activation, most hits filed as activators | 410,000 tested, 0.075% active | AID 743266; note: nearly all actives have a fitted effect of over 55% in size
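HEK-293-derived GP2 cells expressing PTHR1 and a GloSensor cAMP reporter, 3,000/well, plated overnight, given luciferin plus IBMX (each 0.5 mM as added) for 1 h at 37 °C, then compound for 1 h at 37 °C. Luminescence was read after 15 min at room temperature.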
GLS inhibitor – glutaminase GLS (human) inhibition | Potency, µM (titrated, usually from 45.5 µM), inactives show at the highest dose activity change, negative = inhibition, most hits filed as inhibitors | GLS enzymatic activity, qHTS titration | 410,000 tested, 0.21% active | O94925; note: % is set by controls: 0 for no effect and ±100 for the full control effect
Target sequence (O94925 whole entry, looked up): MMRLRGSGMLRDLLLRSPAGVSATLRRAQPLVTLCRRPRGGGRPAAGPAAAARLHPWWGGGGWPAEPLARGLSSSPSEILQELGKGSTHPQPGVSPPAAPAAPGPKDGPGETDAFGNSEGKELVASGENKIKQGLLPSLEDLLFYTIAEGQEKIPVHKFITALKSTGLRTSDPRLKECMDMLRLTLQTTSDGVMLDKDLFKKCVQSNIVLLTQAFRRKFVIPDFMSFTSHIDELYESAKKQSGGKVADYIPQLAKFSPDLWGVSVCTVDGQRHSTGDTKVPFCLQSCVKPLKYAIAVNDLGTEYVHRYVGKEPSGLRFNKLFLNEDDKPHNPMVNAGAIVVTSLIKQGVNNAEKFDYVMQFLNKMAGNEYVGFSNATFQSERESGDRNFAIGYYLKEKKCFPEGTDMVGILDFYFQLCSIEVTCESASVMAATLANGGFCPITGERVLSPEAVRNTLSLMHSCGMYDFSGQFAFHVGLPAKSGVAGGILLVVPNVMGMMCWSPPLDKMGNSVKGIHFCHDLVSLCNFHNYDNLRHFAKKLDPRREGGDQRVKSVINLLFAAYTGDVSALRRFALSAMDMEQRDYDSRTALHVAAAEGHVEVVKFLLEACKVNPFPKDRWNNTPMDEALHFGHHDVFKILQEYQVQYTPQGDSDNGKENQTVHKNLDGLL
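Compounds were pin-transferred onto hKGA, after which L-glutamine (1 mM solution) and a detection mix of glutamate oxidase, HRP and Amplex Red were added. Initial and 30 min RT fluorescence reads were collected.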
The depositor's hits bear a star; i = inactive; ? = inconclusive; . = no result shown; ! = repeats disagree; [ ] = dose if it differs, or a comment. In the library only some 2.3% were active in any assay of this set; here they are far more common. Calls come from the whole dose curve; as a rule, active = well fitted curve in the direction sought with a large enough effect; inconclusive = small, poorly fitted or top-dose-only effect, or another doubt; inactive = no such curve, though single readings can be large; an effect the other way counts as inactive or inconclusive. Potency is the fitted concentration of half-maximal effect.

SMILES	GLP1R ag	Glioma ERSR ind	GLP-1R inv ag	12-LOX inh	PTHR1 ag	GLS inhibitor
Oc1ccc(-c2csc(Nc3cccc(O)c3)n2)cc1	.	.	.	40µM*	.	.
Cc1ccc(C)c(N2CCN(C(=O)C3CCN(S(=O)(=O)c4c(C)noc4C)CC3)CC2)c1	1%	-2%	11µM*	-8%	-29%	2%
CCOC(=O)c1c(N)sc(C(=O)Nc2ccc3c(c2)OCO3)c1C	-11%	-16%	5.6µM*	0%[57.4 µM]	-36%	3%
CCC/C=C/c1ccc(CN2C(C(C)C)C(=O)N(Cc3cn(CCC4OCCO4)nn3)CCS2(=O)=O)cc1 (stereo unspecified)	3%	-6%	10µM*	?	-58%	11%
CCN(CC(=O)Nc1c(F)cccc1F)C(=O)c1cc(-c2cccs2)nn1-c1ccccc1	-17%	-1%	10µM*	6%	-12%	2%
CCOC(=O)c1ccc(N2C(=O)c3[nH]nc(-c4ccc(C)cc4)c3C2c2cccc(F)c2)cc1 (stereo unspecified)	-8%	14%	10µM*	0%	-21%	-8%
Cc1ccc(C(=O)OCC(=O)Nc2ccccc2C(F)(F)F)cc1S(=O)(=O)N1CCCCC1	16%	-3%	10µM*	-4%	-15%	3%
O=C(NCC1CCCO1)c1ccc(CSc2nc3cccnc3n2Cc2ccc(F)cc2)cc1 (stereo unspecified)	.	.	.	-9%	.	.
Cc1c(C)n(Cc2ccccc2)c2ccc(C(=O)NCCc3ccccc3Cl)cc12	.	-1%	10µM*	0%	i	-1%
O=C(Cc1ccc(Cl)cc1)N1CCC(c2n[nH]c(=O)n2Cc2ccc(F)cc2)CC1	.	.	.	14µM*	.	.
COc1cccc(C(=O)c2oc3cc(NC(C)=O)ccc3c2C)c1	.	.	.	-59%	.	.
CC(C)(C)c1csc(NNC(=O)c2ccc(Br)cc2)n1	6%	-3%	?	0%	-28%	5µM*
COc1cccc(NC(=O)CN2C(=O)NC3(CCc4ccccc43)C2=O)c1 (stereo unspecified)	2%	-2%	-1%	176%	i	-25%
CCN(CC)S(=O)(=O)c1cccc(-c2n[nH]c(=S)n2Cc2ccccc2)c1	-1%	-2%	-7%	?	-5%	-9%
CN(c1ncc(C(F)(F)F)cc1Cl)N1C(=O)c2cccc(N)c2C1=O	7%	-4%	3.2µM*	-19%	-22%	-9%
Cc1nc(NC(=S)NC(=O)c2cccs2)ccc1Br	1%	7%	-4%	7%	-24%	3%
O=C(Cc1ccc(Br)cc1)N1CCN(c2ccc(F)cc2)CC1	0%	-1%	?	?	-6%[57.5 µM]	17%
CCOC(=O)c1ccc(N2CN(CCc3ccccc3)CNC2=S)cc1	1%	-2%	-28%	45µM*	-11%	24%
COc1ccc(CCNC(=O)CN(c2ccc(Cl)c(C(F)(F)F)c2)S(C)(=O)=O)cc1OC	.	.	.	50%	.	.
CS(=O)(=O)N1CCc2cc(C(=O)Nc3ccc(C(F)(F)F)cc3)ccc21	.	-1%	-14%	-15%	-23%	-15%
CC1=NN(c2ccccc2)C(=O)/C1=C\C=C1\N(C)c2ccccc2C1(C)C	-1%	2%	11µM*	-23%	-13%	8%
CC(C)NC(=S)N/N=C/c1ccc([N+](=O)[O-])cc1	.	.	.	6%	.	.
CN(C)S(=O)(=O)c1ccc(NC(=O)Cc2cc(Cl)c3c(c2)OCCCO3)cc1	.	.	.	0%	.	.
CC1CCN(C(=S)NC(=O)c2ccc(C(C)(C)C)cc2)CC1	12%	0%	8.9µM*	32µM*	-6%	-3%
C[C@H](OC(=O)N1CCN(C(c2ccccc2)c2ccccc2)CC1)[C@@H]1O[C@@]2(C)CCC[C@H]1O2	16%	-3%	10µM*	3%	-23%	12%
SMILES	GLP1R ag	Glioma ERSR ind	GLP-1R inv ag	12-LOX inh	PTHR1 ag	GLS inhibitor
Cc1csc(NC(=O)c2ccc(N3CCCC3=O)cc2)n1	-5%	-13%	2.2µM*	-2%	-56%	-18%
COc1ccc(C2=NOC(C(=O)N3CCN(c4ccc(F)cc4)CC3)C2)cc1OC (stereo unspecified)	.	.	.	-14%	.	.
CNC(=S)N1N=C(c2ccc(C)cc2)CC1c1ccc(OC)cc1 (stereo unspecified)	-3%	3%	10µM*	0%	-2%[57.5 µM]	7%
N#C/C(=C\c1ccc(O)c([N+](=O)[O-])c1)c1nc2ccccc2s1	1%	2%	-29%	22µM*	-35%	-5%
CCOC(=O)/C(=N\Nc1ccccc1Cl)N(C)C1CCCCC1	16%	3%	8.9µM*	?	-4%	12%
O=C(Nc1ccc(F)cc1)c1ccc(Cn2nc(N3CCN(c4ccccc4)CC3)ccc2=O)o1	.	-4%	-8%	?	-94%	3%
CCN1CCN(Cc2nc3c(c(=O)[nH]c(=O)n3C)n2CCCc2ccccc2)CC1	.	.	.	-13%	.	.
CC(NC(=O)c1ccc2c(c1)NC(=O)CS2)c1ccc2c(c1)OCO2 (stereo unspecified)	.	.	.	14µM*	.	.
Cc1cc(C)cc(NC(=O)CSc2nc3c(cnn3-c3ccc(F)cc3)c(=O)[nH]2)c1	.	-2%	10%	-7%	i	0%
COC(=O)c1ccc(CN(C)CC2CC2)cc1	.	.	.	20%	.	.
Cc1ccc(C)c(NC(=O)C(Cc2ccccc2)n2cccc2)c1 (stereo unspecified)	.	-2%	10µM*	0%	i	6%
Brc1ccc(/C=N/Nc2ccccc2)cc1	1%	-1%	4.5µM*	45µM*	?	-14%
COc1ccc(/C(C)=N/NC(=S)Nc2cc(C)ccc2C)cc1	-4%	-2%	?	45µM*	?	13%
O=C1CC(c2ccco2)CC2=C1C1c3ccccc3C(=O)N1c1ccccc1N2 (stereo unspecified)	-4%	28µM*	25%	-13%	-21%[57.5 µM]	16%
CC1(C(=O)OCC(=O)N2c3ccccc3Sc3ccccc32)CC1(Cl)Cl (stereo unspecified)	5%	-6%	11µM*	5%	-1%	8%
Cc1cccc(C)c1NC(=O)c1c(C)oc2c1C1=NCCN1C=N2	.	-4%	-6%	-3%	i	-5%
CCOc1ccc(Nc2oc(COc3ccccc3F)nc2C#N)cc1	.	.	.	6%	.	.
CCC(=O)Nc1ccc(S(=O)(=O)NCCn2nc(-c3ccccc3)ccc2=O)cc1	.	.	.	40%	.	.

Screening data as filed in PubChem.
